Conditions in all cases: mRNA level, 48 h; actives raise or lower the signal
Read-out in test [1]: Glutamate-cysteine ligase catalytic (GCLC), GCLC (gene 2729)
As to the kind of experiment: LTEA_HepaRG_GCLC: Life Technologies and Expression Analysis (LTEA) Assay for Glutamate-cysteine ligase catalytic (GCLC) using HepaRG (AID 2283498). In outline: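 Differentiated human HepaRG cells, plated 48 h then switched to serum-free induction medium, were exposed in duplicate for 48 h to 8 half-log concentrations topping at 100 uM in 0.5% DMSO. GCLC mRNA was quantified by qRT-PCR against ACTB, GAPDH and POLR2A.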

Read-out in test [2]: growth arrest and DNA damage 45 (GADD45G), GADD45G (gene 10912)
As to the kind of experiment: LTEA_HepaRG_GADD45G: Life Technologies and Expression Analysis (LTEA) Assay for growth arrest and DNA damage 45 (GADD45G) using HepaRG (AID 2283499). In outline: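 Human hepatic HepaRG line treated 48 h with chemicals (eight concentrations, half-log steps from 100 uM); transcript induction or repression of GADD45G scored by qRT-PCR versus DMSO vehicle.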

Read-out in test [3]: Glutamate-cysteine ligase regulatory (GCLM), GCLM (gene 2730)
The experiment in a line: LTEA_HepaRG_GCLM: Life Technologies and Expression Analysis (LTEA) Assay for Glutamate-cysteine ligase regulatory (GCLM) using HepaRG (AID 2283500). The gist of the method:
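Differentiated human HepaRG cells exposed 48 h in serum-free induction medium to 8-point half-log concentrations (top 100 uM, 0.5% DMSO), in duplicate. GCLM mRNA quantified by qRT-PCR, normalized to ACTB, GAPDH, POLR2A; bidirectional fitting versus DMSO.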

Read-out in test [4]: Glutathione S-transferase M3 (GSTM3), GSTM3 (gene 2947)
As to the kind of experiment: LTEA_HepaRG_GSTM3: Life Technologies and Expression Analysis (LTEA) Assay for Glutathione S-transferase M3 (GSTM3) using HepaRG (AID 2283501). The gist of the method:
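Changes in GSTM3 expression, an oxidative-stress marker, were scored by bidirectional curve fitting against 0.5% DMSO vehicle. Human HepaRG cultures received chemicals for 48 h in duplicate, highest concentration 100 uM with half-log dilutions.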

Read-out in test [5]: Heat shock 70 kDa protein 1 (HSPA1A), gene 3303
The experiment in a line: LTEA_HepaRG_HSPA1A: Life Technologies and Expression Analysis (LTEA) Assay for Heat shock 70 kDa protein 1 (HSPA1A) using HepaRG (AID 2283502). The gist of the method:
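Differentiated human HepaRG cells in serum-free induction medium were exposed in duplicate for 48 h to eight concentrations (top 100 uM, half-log steps, 0.5% DMSO). HSPA1A mRNA was quantified by qRT-PCR, normalized to ACTB, GAPDH and POLR2A, and fitted bidirectionally against DMSO.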

Read-out in test [6]: Hypoxia-inducible factor 1-alpha (Homo sapiens) (UniProt Q16665)
The experiment in a line: LTEA_HepaRG_HIF1A: Life Technologies and Expression Analysis (LTEA) Assay for Hypoxia-inducible factor 1 (HIF1A) Trancription factor using HepaRG (AID 2283503). The gist of the method: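 HepaRG, 48 h exposure, 8-pt half-log series from 100 uM, 0.5% DMSO vehicle, duplicates. Readout: HIF1A transcript by qRT-PCR (Fluidigm array), housekeeping-normalised. Bidirectional curve fit vs DMSO baseline.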

Read-out in a further test: HGF (gene 3082)
As to the kind of experiment: LTEA_HepaRG_HGF: Life Technologies and Expression Analysis (LTEA) Assay for Hepatocyte Growth Facto (HGF) using HepaRG (AID 2283505). In outline:
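Gain or loss of HGF mRNA in human HepaRG liver cells after 48 h chemical exposure; eight concentrations up to 100 uM with 0.5% DMSO vehicle, quantified by TaqMan qRT-PCR.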

Read-out in test [7]: Insulin Like Growth Factor 1 (IGF1), IGF1 (gene 3479)
As to the kind of experiment: LTEA_HepaRG_IGF1: Life Technologies and Expression Analysis (LTEA) Assay for Insulin Like Growth Factor 1 (IGF1) using HepaRG (AID 2283506). The gist of the method:
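Differentiated human HepaRG cells were dosed for 48 h in serum-free induction medium with 0.5% DMSO, eight half-log concentrations up to 100 uM, in duplicate. IGF1 mRNA was quantified by qRT-PCR normalized to ACTB, GAPDH, POLR2A; bidirectional fitting versus DMSO.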

Read-out in test [8]: Interleukin 6 (IL6), IL6 (gene 3569)
As to the kind of experiment: LTEA_HepaRG_IL6: Life Technologies and Expression Analysis (LTEA) Assay for Interleukin 6 (IL6) using HepaRG (AID 2283509). In outline:
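Differentiated human HepaRG cells, plated 48 h then switched to serum-free induction medium, were exposed in duplicate for 48 h to eight half-log concentrations up to 100 uM in 0.5% DMSO. IL6 mRNA measured by qRT-PCR, normalized to ACTB/GAPDH/POLR2A.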

Read-out in test [9]: Interleukin 6 Receptor (IL6R), IL6R (gene 3570)
As to the kind of experiment: LTEA_HepaRG_IL6R: Life Technologies and Expression Analysis (LTEA) Assay for Interleukin 6 Receptor (IL6R) using HepaRG (AID 2283510).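 For AC50: TaqMan qRT-PCR signal normalized to ACTB GAPDH and POLR2A housekeeping genes.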 In outline: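 Differentiated human HepaRG cells, plated 48 h then switched to serum-free induction medium, were dosed in duplicate for 48 h at eight half-log concentrations up to 100 uM in 0.5% DMSO. IL6R mRNA quantified by qRT-PCR, normalized to ACTB/GAPDH/POLR2A; bidirectional fit versus DMSO.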

Read-out in test [10]: Potassium channel subfamily K member 1 (KCNK1), KCNK1 (gene 3775)
As to the kind of experiment: LTEA_HepaRG_KCNK1: Life Technologies and Expression Analysis (LTEA) Assay for Potassium channel subfamily K member 1 (KCNK1) using HepaRG (AID 2283511). In outline: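 Differentiated human HepaRG cells in serum-free induction medium were exposed in duplicate for 48 h to 8 half-log concentrations up to 100 uM in 0.5% DMSO. KCNK1 mRNA was measured by TaqMan qRT-PCR, normalized to ACTB, GAPDH and POLR2A, and fitted bidirectionally versus DMSO.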

Read-out in test [11]: Keratin 19 (KRT19), KRT19 (gene 3880)
As to the kind of experiment: LTEA_HepaRG_KRT19: Life Technologies and Expression Analysis (LTEA) Assay for Keratin 19 (KRT19) using HepaRG (AID 2283512). In outline: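 Gene-expression endpoint in the human liver line HepaRG after 48 h exposure to up to 100 uM test chemical with 0.5% DMSO vehicle; KRT19 mRNA by qRT-PCR, analyzed bidirectionally versus DMSO.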

Read-out in test [12]: JUN Transcription Factor, JUN (gene 3725)
As to the kind of experiment: LTEA_HepaRG_JUN: Life Technologies and Expression Analysis (LTEA) Assay for JUN Transcription Factor using HepaRG (AID 2283513). In outline:
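Differentiated HepaRG cells were exposed to chemicals for 48 h in serum-free induction medium, 8 concentrations from 100 uM in half-log steps, 0.5% DMSO vehicle, in duplicate. JUN mRNA was quantified by TaqMan qRT-PCR, normalized to ACTB, GAPDH, POLR2A.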

Read-out in test [13]: Lipase C (LIPC), LIPC (gene 3990)
The experiment in a line: LTEA_HepaRG_LIPC: Life Technologies and Expression Analysis (LTEA) Assay for Lipase C (LIPC) using HepaRG (AID 2283514). In outline:
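Differentiated human HepaRG cells in serum-free induction medium were exposed in duplicate for 48 h to eight concentrations (top 100 uM, half-log steps, 0.5% DMSO). LIPC mRNA was quantified by TaqMan qRT-PCR, normalized to ACTB, GAPDH and POLR2A, with bidirectional fitting versus DMSO.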

Read-out in test [14]: Lipoprotein lipase (LPL), LPL (gene 4023)
The experiment in a line: LTEA_HepaRG_LPL: Life Technologies and Expression Analysis (LTEA) Assay for Lipoprotein lipase (LPL) using HepaRG (AID 2283515). In outline: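 Differentiated human HepaRG cells in serum-free induction medium were exposed in duplicate for 48 h to eight half-log concentrations (top 100 uM) in 0.5% DMSO. LPL mRNA was quantified by TaqMan qRT-PCR, normalized to ACTB, GAPDH and POLR2A.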

Read-out in test [15]: MicroRNA 122 (MIR122), gene 406906
The experiment in a line: LTEA_HepaRG_MIR122: Life Technologies and Expression Analysis (LTEA) Assay for MicroRNA 122 (MIR122) using HepaRG (AID 2283516). Note: the transcript read is the microRNA miR-122. In outline: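 Differentiated human HepaRG cells were exposed 48 h in serum-free induction medium to eight half-log concentrations (top 100 uM, 0.5% DMSO). Transcript level was measured by TaqMan qRT-PCR, normalized to ACTB, GAPDH and POLR2A, and fitted bidirectionally versus DMSO.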

Read-out in test [16]: matrix metalloproteinase-10 (MMP10), MMP10 (gene 4319)
As to the kind of experiment: LTEA_HepaRG_MMP10: Life Technologies and Expression Analysis (LTEA) Assay for matrix metalloproteinase-10 (MMP10) using HepaRG (AID 2283517). The gist of the method: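 HepaRG, collagen I, ~100,000 cells/well; serum-free induction medium; 48 h exposure, duplicate, 8-pt half-log to 100 uM, 0.5% DMSO. Readout: TaqMan qRT-PCR, normalized to ACTB/GAPDH/POLR2A; bidirectional fit vs DMSO.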

Read-out in test [17]: Intercellular Adhesion Molecule 1 (ICAM1), ICAM1 (gene 3383)
As to the kind of experiment: LTEA_HepaRG_ICAM1: Life Technologies and Expression Analysis (LTEA) Assay for Intercellular Adhesion Molecule 1 (ICAM1) using HepaRG (AID 2283507). The gist of the method: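 Gain or loss of transcript in HepaRG hepatic cells is quantified by qRT-PCR after 48 h chemical exposure (up to 100 uM, half-log steps), with DMSO as baseline.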

Read-out in test [18]: Insulin-like growth factor-binding protein 1 (IGFBP1), IGFBP1 (gene 3484)
The experiment in a line: LTEA_HepaRG_IGFBP1: Life Technologies and Expression Analysis (LTEA) Assay for Insulin-like growth factor-binding protein 1 (IGFBP1) using HepaRG (AID 2283508). In outline: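 mRNA induction or loss was quantified by qRT-PCR after 48 h chemical exposure of human HepaRG cells, with 0.5% DMSO as vehicle and baseline. Concentration-response over eight points up to 100 uM.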

Read-out in test [19]: 3-Hydroxy-3-Methylglutaryl-CoA Synthase 2 (HMGCS2), HMGCS2 (gene 3158)
As to the kind of experiment: LTEA_HepaRG_HMGCS2: Life Technologies and Expression Analysis (LTEA) Assay for 3-Hydroxy-3-Methylglutaryl-CoA Synthase 2 (HMGCS2) using HepaRG (AID 2283504). In outline:
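Expression of HMGCS2 in human HepaRG liver cells is measured by qRT-PCR 48 h after dosing (highest 100 uM, half-log series, 0.5% DMSO). Values come from bidirectional concentration-response fitting with DMSO as baseline.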

Data on three molecules can be found in PubChem BioAssay (EPA / NIEHS).

SMILES strings stand for the structures. Activity calls are given as the source filed them. Rule for the calls: active = hit-call score of the fitted dose curve at least 0.9, where 1 is the maximum; inactive = score below 0.9.

Sequence of Hypoxia-inducible factor 1-alpha (Homo sapiens) (Q16665 whole entry, looked up): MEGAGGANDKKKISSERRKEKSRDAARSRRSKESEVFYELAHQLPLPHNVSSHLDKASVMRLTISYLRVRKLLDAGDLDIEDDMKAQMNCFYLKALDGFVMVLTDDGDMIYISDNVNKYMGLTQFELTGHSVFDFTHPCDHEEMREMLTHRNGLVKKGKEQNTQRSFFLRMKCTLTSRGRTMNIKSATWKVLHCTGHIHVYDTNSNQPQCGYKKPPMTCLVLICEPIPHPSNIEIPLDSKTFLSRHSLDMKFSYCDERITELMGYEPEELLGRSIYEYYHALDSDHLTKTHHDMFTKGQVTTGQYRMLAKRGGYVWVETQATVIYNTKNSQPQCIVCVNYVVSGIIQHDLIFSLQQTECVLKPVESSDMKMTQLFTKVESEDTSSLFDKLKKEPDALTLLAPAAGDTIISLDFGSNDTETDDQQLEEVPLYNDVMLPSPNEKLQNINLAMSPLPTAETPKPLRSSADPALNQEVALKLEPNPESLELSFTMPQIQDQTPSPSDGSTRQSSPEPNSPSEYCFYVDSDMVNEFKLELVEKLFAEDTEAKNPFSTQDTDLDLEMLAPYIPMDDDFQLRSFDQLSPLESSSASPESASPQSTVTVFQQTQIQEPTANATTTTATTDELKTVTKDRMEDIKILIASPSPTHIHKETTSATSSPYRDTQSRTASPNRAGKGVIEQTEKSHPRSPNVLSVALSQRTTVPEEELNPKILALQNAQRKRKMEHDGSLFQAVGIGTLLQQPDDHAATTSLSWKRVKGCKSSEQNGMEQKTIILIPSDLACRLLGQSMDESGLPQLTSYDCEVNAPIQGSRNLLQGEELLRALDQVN

Turning to `Cc1cc(Cc2ccc(N)c(C)c2)ccc1N`, the result in [1], in test [2], in [3], in [4], in test [5] and in [6] was inactive. Also, the call (in the test with HGF (gene 3082); in test [7]; in test [8]; in test [9]; in [10]; in [11]) was inactive. The molecule was called inactive in [12], in test [13], in test [14], in test [15] and in test [16].

As usually defined, the AC50 is the midpoint of the concentration-response curve, whichever way the signal moves. As to `Nc1nc(=S)c2[nH]cnc2[nH]1`, the AC50 was 15.3 µM (active) in test [1]; 20.5 µM (active) in [7]; 14.8 µM (active) in test [8]; 8.69 µM (active) in test [9]; 7.57 µM (active) in [12]; 5.83 µM (active) in [13]. Also, the AC50 in [14] was 19.1 µM (active); in test [15] it was 11.9 µM (active). The molecule was classed as inactive (in test [2]; in test [3]; in test [4]; in test [6]; with HGF (gene 3082); in test [17]). Further, the molecule was classed as inactive in test [18], in test [11] and in [16].

As for `CC(C)NCC(O)c1ccc(O)c(O)c1` (stereo not drawn), the outcome in test [1], in test [2], in test [3], in test [7], in test [17] and in [18] was inactive. The molecule was classed as inactive in [8], in test [10], in [12], in test [15] and in test [16]. Besides, the AC50 was 0.273 µM (active) in test [4]; 0.116 µM (active) in test [5]; 0.173 µM (active) in test [19]; 0.166 µM (active) with HGF (gene 3082); 9.92 µM (active) in test [9]; 0.149 µM (active) in [11]. In addition, the results for the AC50 in [13] and in test [14] were 0.227 µM (active) and 0.319 µM (active), respectively.
